# NOMO-1 viab: STK33 inhibitor candidate reducing NOMO-1 cell viability | NOMO-1 AML viability, CellTiter-Glo luminescence, 72 h | inhibition, % (concentration not given with the values) | actives 7.5% (n = 37,000) | AID 2330; in the data active = inhibition above about 80%
# PD-1 reverse act: activators reversing PD-1 mediated T-cell inhibition; primary human CD4 T cells, PD-L1 beads, CellTiter-Glo 96 h; activation, % (concentration not given with the values); 29,000 tested, under 10 active; AID 2316; call rule not given here;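 also: 0% = median vehicle wells and 100% = positive control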
# Hedgehog inh: blocks Sonic Hedgehog signaling; actives 2.1% (n = 22,000); Shh-LIGHT2 Gli-luciferase reporter, 30 h; inhibition, % (test concentration not listed); AID 2313;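 active = mean inhibition across valid replicates above about 65%, limit read from the data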;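 also: pathway switched on by Shh-conditioned medium diluted 1 in 25 in low serum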
# * hit, by the source's call; . = not tested or not shown. Compounds with a hit are over-represented: about 7.7% of the library has one in this group of screens.
SMILES,NOMO-1 viab,PD-1 reverse act,Hedgehog inh
CCCCC1=NC2(CCCC2)C(=O)N1Cc1ccc(-c2ccccc2-c2nn[nH]n2)cc1,-7.7,.,-20.9
O=C(NCC[C@@H](CNC(=O)c1cccc(O)c1O)NC(=O)c1cccc(O)c1O)c1cccc(O)c1O,120.4*,-4.5,23.7
Nc1ccccc1C(=O)NCc1c(F)cccc1Cl,8.9,-0.5,-5.0
C[C@@H]1CN([C@H](C)CO)C(=O)c2cccc(NC(=O)C3CC3)c2O[C@@H]1CN(C)Cc1ccc(C(F)(F)F)cc1,-1.2,1.1,-35.0
COC(=O)CSc1nnc(-c2sc3ccccc3c2Cl)n1-c1ccc(OC)cc1,84.9*,-2.2,.
COc1ccc(C(=O)NCCn2cc(SC(C)c3ccccc3)c3ccccc32)cc1 (configuration not stated),128.8*,-1.1,77.6*
COc1c(O[C@@H]2O[C@H](C(=O)O)[C@@H](O)[C@H](O)[C@H]2O)cc2oc(-c3ccccc3)cc(=O)c2c1O,.,.,-11.1
C=CCN(CC=C)C(=O)Cc1ccccc1OC,30.6,-2.1,-6.3
COC1CC(=O)C23C(=O)NC(CC(C)C)C2C(C)C(C)=CC3/C=C(\C)CCC(O)C1O (configuration not stated),89.0*,-5.6,-12.3
COc1ccccc1NC(=O)CSc1nnc(-c2cccc3ccccc23)n1-c1ccccc1,28.7,0.2,.
C[C@H]1CN([C@@H](C)CO)C(=O)c2cc(NC(=O)Cc3ccccc3)ccc2O[C@H]1CN(C)Cc1ccc2c(c1)OCO2,95.2*,-1.4,.
C[C@H]1CN([C@@H](C)CO)C(=O)Cc2cc(NS(=O)(=O)c3ccc(F)cc3)ccc2O[C@H]1CN(C)CC1CCCCC1,114.7*,-6.0,-15.7
COc1cccc(OCC(=O)Nc2ccc(-c3nc4ccccc4o3)cc2)c1,-7.7,1.5,.
CSc1nnc(-c2ccccc2)n1-c1ccccc1,19.0,0.7,-16.1
Cc1noc(C)c1NC(=O)Nc1ccc2c(c1)C(=O)N([C@@H](C)CO)C[C@H](C)[C@@H](CN(C)Cc1ccc(C(=O)Nc3ccccc3N)cc1)O2,-10.1,0.4,.
COc1ccc(CN(C)C[C@@H]2OCCCC[C@@H](C)Oc3ccc(NC(=O)Nc4ccc(OC)cc4)cc3C(=O)N([C@H](C)CO)C[C@@H]2C)cc1,22.4,0.2,35.5
O=C(CN1C(=O)c2ccccc2S1(=O)=O)Nc1cc(C(F)(F)F)ccc1Cl,-1.7,.,.
C[C@@H]1CN([C@H](C)CO)C(=O)Cc2cc(NC(=O)CCN3CCOCC3)ccc2O[C@H]1CN(C)Cc1ccc(-c2ccccc2)cc1,9.0,-0.4,15.3
C[C@@H]1CN([C@@H](C)CO)C(=O)c2cccc(NC(=O)c3nc4ccccc4s3)c2O[C@@H]1CN(C)CC1CCCCC1,116.7*,-11.7,-33.0
C[C@H](CO)N1C[C@H](C)[C@H](CN(C)Cc2ccc(C(=O)O)cc2)Oc2ccc(NC(=O)Nc3ccc(C(F)(F)F)cc3)cc2CC1=O,17.9,2.0,7.2
C[C@H]1CN([C@@H](C)CO)C(=O)Cc2cc(NC(=O)Nc3ccc(C(F)(F)F)cc3)ccc2O[C@@H]1CN(C)Cc1ccc(C(F)(F)F)cc1,126.1*,-2.5,-2.3
C[C@H](CO)N1C[C@H](C)[C@H](CN(C)Cc2ccc(Oc3ccccc3)cc2)Oc2ccc(NC(=O)c3ccncc3)cc2C1=O,19.8,-1.1,-4.2
COc1cccc(NC(=O)CNC(=O)c2cccs2)c1,-16.1,-0.5,.
Oc1cc2c(c(Cl)c1O)CCNC[C@@H]2c1ccccc1,111.2*,.,9.4
Cc1ccc(-c2nnc3c4ccccc4c(C)nn23)cc1S(=O)(=O)N(C)CCO,44.4,-1.4,.
SMILES,NOMO-1 viab,PD-1 reverse act,Hedgehog inh
Cc1ccc(OCCCSc2nc(C)cc(=O)[nH]2)c(I)c1,14.8,1.7,.
Nc1ccc(Br)cc1C(O)c1ccccc1 (configuration not stated),12.9,-0.2,.
CCn1c(SCc2nc3ccccc3[nH]2)nnc1-c1cccc(Cl)c1,30.5,1.7,.
C[C@@H]1CN([C@@H](C)CO)C(=O)c2cc(NC(=O)Nc3ccc(F)cc3)ccc2O[C@H]1CN(C)Cc1ccc(-c2ccccc2)cc1,128.3*,.,-32.8
Cc1noc(C)c1S(=O)(=O)Nc1ccc2c(c1)CC(=O)N([C@H](C)CO)C[C@@H](C)[C@@H](CN(C)Cc1ccc(C(=O)Nc3ccccc3N)cc1)O2,99.8*,-0.6,.
COC(=O)COc1cccc(NC(=O)c2cccc(C)c2)c1,121.0*,-2.4,.
Cc1ccc(S(=O)(=O)Nc2cccc3c2O[C@H](CN(C)CC2CCCCC2)[C@@H](C)CN([C@@H](C)CO)C3=O)cc1,-9.4,0.0,-6.6
COc1ccc(CC(=O)N(CC#N)CC#N)cc1OC,23.7,0.2,-5.5
O=C1CCCC(Cn2cncn2)C1 (configuration not stated),4.9,-0.1,-23.1
OC(CNC1CCCC1)Cn1c2ccc(Cl)cc2c2cc(Cl)ccc21 (configuration not stated),119.0*,-17.1,.
C[C@@H]1CN([C@H](C)CO)C(=O)c2cccc(NC(=O)CCCCCC(=O)Nc3ccccc3N)c2O[C@@H]1CN(C)Cc1ccc2c(c1)OCO2,68.4,0.3,.
O=C(O)COc1ccc2occ(C(=O)c3ccccc3)c2c1,-8.4,1.6,.
C[C@H]1CN([C@@H](C)CO)C(=O)c2cc(NC(=O)Nc3ccc(F)cc3)ccc2O[C@H]1CN(C)Cc1ccc(-c2ccccc2)cc1,111.5*,-0.1,48.2
C[C@@H]1CN([C@H](C)CO)C(=O)Cc2cc(NC(=O)CCC(F)(F)F)ccc2O[C@H]1CN(C)Cc1ccccc1,-5.1,1.0,-49.1
CCOC(NC(=O)Nc1ccc(Br)cc1)(C(F)(F)F)C(F)(F)F,108.5*,1.4,-30.1
CCOc1ccc2ccccc2c1C(=O)NCc1cccnc1,15.6,2.3,.
Cc1nnc(SCC(=O)Nc2cccc([N+](=O)[O-])c2)s1,-17.6,.,.
COC(=O)c1ccc(NC(=O)CCC(=O)c2ccc(Br)cc2)cc1,13.4,.,.
C[C@H](CO)N1C[C@H](C)[C@H](CN(C)Cc2ccc(C(=O)O)cc2)Oc2c(NS(=O)(=O)c3cccs3)cccc2C1=O,9.5,1.6,-35.4
C[C@@H]1CN([C@H](C)CO)C(=O)c2cc(NC(=O)Nc3ccc(C(F)(F)F)cc3)ccc2O[C@@H]1CN(C)C(=O)Nc1ccc(F)cc1,83.7*,-3.7,18.5
C[C@H](CO)N1C[C@H](C)[C@H](CN(C)Cc2ccc(Cl)c(Cl)c2)Oc2c(NC(=O)CCCCCC(=O)Nc3ccccc3N)cccc2C1=O,113.9*,-0.7,.
CCOC(=O)C(Cc1ccc(O)cc1)NC(C)=O (configuration not stated),-2.4,.,-23.7
O=C(COc1ccc(C(=O)Nc2ccc(F)cc2)cc1)Nc1cc(Cl)cc(Cl)c1,49.1,0.6,.
C=CCc1c(C)nc(OCC(=O)OCC)c(C#N)c1C,11.9,2.2,16.7
CO[C@H]1C=C[C@@](C)(O)/C=C/C(=O)O[C@H](C)[C@@H](C)CC/C=C\1C,55.5,-0.2,1.8
OC(CN1CCN(c2cccc(Cl)c2)CC1)C(c1ccccc1)c1ccccc1 (configuration not stated),16.7,.,94.9*

# From PubChem
